Experimental data published in PubChem BioAssay (NCATS).
Inconclusive results are not listed. Calls of active or inactive are those of the source. Unless noted, calls follow the shape of the dose curve; as a rule, active = well fitted curve in the direction sought with a large enough effect; inconclusive = small, poorly fitted or top-dose-only effect, or another doubt; inactive = no such curve, though single readings can be large; an effect the other way counts as inactive or inconclusive.

Key:
[1] = target: Ubiquitin carboxyl-terminal hydrolase 1 (Homo sapiens) (UniProt O94782); experiment: Inhibitors of USP1/UAF1: Pilot qHTS (AID 504865); details: purified USP1/UAF1, Ub-rhodamine cleavage fluorescence; series mostly up to 54.9 µM; also: nearly all actives have a fitted effect of over 35% in size; also: potency is read from the fitted curve at half-maximal effect
Procedure, shortened: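 1nM USP1/UAF1 + cpd, 15 min RT; start w/ Ub-Rho 150nM final; kinetic FL 480/540 nm, 6 reads q60 s. Buffer 50mM HEPES pH 7.8, 0.5mM EDTA, 1mM TCEP, 0.01% Tween-20, 0.1 mg/ml BSA.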

[2] = target: Cytochrome P450 1A2 (Homo sapiens) (UniProt P05177); experiment: p450-cyp1a2 (AID 410; calls by dose curve; also: potency is read from the fitted curve at half-maximal effect); details: recombinant CYP1A2, luciferin-ME demethylation, luminescence; series mostly up to 57 µM
Procedure, shortened: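 Inhibition was calculated relative to 57 uM furafylline (full inhibition). The reaction used human CYP1A2 at 20nM with Luciferin-ME at its Km, 100uM, driven by an NADPH-regenerating system for 60 min at room temperature.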

[3] = target: Guanine nucleotide-binding protein G(i) subunit alpha-1 (Homo sapiens) (UniProt P63096); experiment: qHTS Assay for Inhibitors of RGS12 GoLoco Motif Activity (Green Fluorophore) (AID 879); details: Galphai1/FITC-RGS12 GoLoco peptide, fluorescence polarization; series mostly up to 57.1 µM;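 also: negative values mean loss of peptide binding seen as reduced polarization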
Procedure, shortened: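 Fluorescence polarization assay: 50 nM Gαi1 with 10 nM FITC-labeled RGS12 GoLoco peptide in 10 mM Tris pH 7.5, 150 mM NaCl, 0.1 mM GDP, 0.05% NP40, 10 min at room temperature with compound.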

[4] = target: Pyruvate kinase (Leishmania mexicana) (UniProt Q27686); experiment: qHTS Validation Assay for Inhibitors of Leishmania Mexicana Pyruvate Kinase (AID 945); details: purified L. mexicana pyruvate kinase, enzyme activity, E451W mutant enzyme; series mostly up to 57.5 µM
Procedure, shortened: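 Pyruvate kinase activity of E451W LmPYK (0.2 nM) was followed as ATP output after 1 h at room temperature with 0.5 mM PEP and 0.1 mM ADP, detected by PKLight luminescence.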

[5] = target: Pyruvate kinase PKM (Homo sapiens) (UniProt P14618); experiment: qHTS Assay for Activators of Human Muscle Pyruvate Kinase (AID 954; active = well fitted curve in the direction sought with a large enough effect, not every such curve was filed as active); details: purified human muscle pyruvate kinase, luciferase-coupled luminescence, 1 h; series mostly up to 57.5 µM
Procedure, shortened: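 Reaction: 0.1 nM purified PKM2 with 0.5 mM phosphoenolpyruvate and 0.1 mM ADP, room temperature, 1 h. Readout: luciferase-based ATP luminescence after stop reagent. Activators judged against a 0.3 nM enzyme column.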

[6] = target: Alpha-galactosidase A (Homo sapiens) (UniProt P06280); experiment: Counterscreen for Glucocerebrosidase Inhibitors: qHTS Assay for Human alpha-Galactosidase at pH 4.5 (AID 992); details: purified enzyme, fluorogenic substrate; series mostly up to 76.9 µM
Procedure, shortened: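 Concentration-response curves (0.7 nM to 77 uM final) were modeled with the Hill equation to give AC50. Reactions: 2 nM enzyme, 80 uM fluorogenic alpha-galactoside, pH 4.5 citric acid buffer, 20 min, room temperature.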

[7] = target: alpha-glucosidase (Oryza sativa, rice) (UniProt Q653V4); experiment: Counterscreen for Glucocerebrosidase Inhibitors: qHTS Assay for Rice alpha-Glucosidase at pH 5.0 (AID 997); details: rice alpha-glucosidase enzyme activity; series mostly up to 76.9 µM
Procedure, shortened: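 Rice alpha-glucosidase (4 nM final) with 400 uM 4-methylumbelliferyl-alpha-D-glucopyranoside in citrate buffer pH 5.0, 20 min at room temperature, stopped at pH 10; fluorescence 365/440 nm, compounds 0.7 nM–77 uM, AC50 from Hill fits.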

[8] = tested on: AA1029; experiment: qHTS profiling for inhibitors of Plasmodium falciparum proliferation (AID 504749); also: nearly all actives have a fitted effect of over 60% in size; also: potency is read from the fitted curve at half-maximal effect; details: P. falciparum in erythrocytes, SYBR Green DNA, 72 h; series mostly up to 28.7 µM
Procedure, shortened: (§1)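 Three-day growth assay of blood-stage parasites in erythrocytes (0.3% parasitemia, 2.5% hematocrit) at 37 C, 5% CO2, quantified by SYBR Green DNA staining after overnight detergent lysis.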

[9] = tested on: ATS95; experiment: as above; details: P. falciparum in erythrocytes, SYBR Green DNA, 72 h; series mostly up to 28.7 µM
Procedure, shortened: as §1

[10] = tested on: C2A; experiment: as above; details: P. falciparum in erythrocytes, SYBR Green DNA, 72 h; series mostly up to 28.7 µM
Procedure, shortened: as §1

[11] = tested on: CP191; experiment: as above; details: P. falciparum in erythrocytes, SYBR Green DNA, 72 h; series mostly up to 28.7 µM
Procedure, shortened: as §1

[12] = tested on: CP217; experiment: as above; details: P. falciparum in erythrocytes, SYBR Green DNA, 72 h; series mostly up to 28.7 µM
Procedure, shortened: as §1

[13] = tested on: CP237; experiment: as above; details: P. falciparum in erythrocytes, SYBR Green DNA, 72 h; series mostly up to 28.7 µM
Procedure, shortened: as §1

[14] = tested on: CP252; experiment: as above; details: P. falciparum in erythrocytes, SYBR Green DNA, 72 h; series mostly up to 28.7 µM
Procedure, shortened: as §1

[15] = tested on: CP286; experiment: as above; details: P. falciparum in erythrocytes, SYBR Green DNA, 72 h; series mostly up to 28.7 µM
Procedure, shortened: as §1

[16] = tested on: ECU; experiment: as above; details: P. falciparum in erythrocytes, SYBR Green DNA, 72 h; series mostly up to 28.7 µM
Procedure, shortened: as §1

[17] = tested on: P93_24; experiment: as above; details: P. falciparum in erythrocytes, SYBR Green DNA, 72 h; series mostly up to 28.7 µM
Procedure, shortened: as §1

[18] = tested on: PC49; experiment: as above; details: P. falciparum in erythrocytes, SYBR Green DNA, 72 h; series mostly up to 28.7 µM
Procedure, shortened: as §1

[19] = tested on: SC27B; experiment: as above; details: P. falciparum in erythrocytes, SYBR Green DNA, 72 h; series mostly up to 28.7 µM
Procedure, shortened: as §1

[20] = tested on: TAB165; experiment: as above; details: P. falciparum in erythrocytes, SYBR Green DNA, 72 h; series mostly up to 28.7 µM
Procedure, shortened: as §1

Measured: Potency

Chain of Ubiquitin carboxyl-terminal hydrolase 1 (Homo sapiens) (O94782 whole entry, looked up): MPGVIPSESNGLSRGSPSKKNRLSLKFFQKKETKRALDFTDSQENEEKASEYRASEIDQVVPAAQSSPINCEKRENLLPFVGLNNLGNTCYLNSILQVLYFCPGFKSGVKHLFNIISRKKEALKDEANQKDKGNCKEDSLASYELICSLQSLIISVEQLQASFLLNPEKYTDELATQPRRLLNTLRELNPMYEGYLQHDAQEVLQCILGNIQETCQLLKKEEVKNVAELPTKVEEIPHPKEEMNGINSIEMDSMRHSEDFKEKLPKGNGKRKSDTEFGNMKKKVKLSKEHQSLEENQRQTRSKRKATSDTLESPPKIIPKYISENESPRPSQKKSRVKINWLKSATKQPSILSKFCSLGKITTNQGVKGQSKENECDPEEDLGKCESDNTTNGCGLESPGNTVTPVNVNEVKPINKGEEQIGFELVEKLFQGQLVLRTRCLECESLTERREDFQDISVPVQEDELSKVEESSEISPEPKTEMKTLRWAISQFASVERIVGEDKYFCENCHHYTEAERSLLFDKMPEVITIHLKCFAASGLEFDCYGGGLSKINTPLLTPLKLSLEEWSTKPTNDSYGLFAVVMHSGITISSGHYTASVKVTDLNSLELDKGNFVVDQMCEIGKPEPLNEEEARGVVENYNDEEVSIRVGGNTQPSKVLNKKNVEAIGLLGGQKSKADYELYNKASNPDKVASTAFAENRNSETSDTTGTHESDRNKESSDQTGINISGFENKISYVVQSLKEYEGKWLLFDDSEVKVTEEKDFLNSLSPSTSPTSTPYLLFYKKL
Chain of Pyruvate kinase (Leishmania mexicana) (Q27686 2-499 E452W): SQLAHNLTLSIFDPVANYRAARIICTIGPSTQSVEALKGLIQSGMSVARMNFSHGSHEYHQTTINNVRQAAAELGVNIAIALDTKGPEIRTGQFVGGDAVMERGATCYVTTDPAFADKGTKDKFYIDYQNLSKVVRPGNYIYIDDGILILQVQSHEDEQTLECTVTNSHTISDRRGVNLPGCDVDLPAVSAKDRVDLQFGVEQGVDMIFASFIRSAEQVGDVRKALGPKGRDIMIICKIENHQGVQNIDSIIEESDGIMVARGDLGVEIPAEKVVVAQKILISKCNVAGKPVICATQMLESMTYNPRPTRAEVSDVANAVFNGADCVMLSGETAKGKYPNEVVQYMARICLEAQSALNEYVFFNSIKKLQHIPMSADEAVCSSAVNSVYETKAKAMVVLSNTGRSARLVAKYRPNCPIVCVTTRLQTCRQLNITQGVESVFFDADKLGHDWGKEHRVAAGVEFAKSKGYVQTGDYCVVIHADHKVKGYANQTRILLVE
Chain of Pyruvate kinase PKM (Homo sapiens) (P14618 whole entry, looked up): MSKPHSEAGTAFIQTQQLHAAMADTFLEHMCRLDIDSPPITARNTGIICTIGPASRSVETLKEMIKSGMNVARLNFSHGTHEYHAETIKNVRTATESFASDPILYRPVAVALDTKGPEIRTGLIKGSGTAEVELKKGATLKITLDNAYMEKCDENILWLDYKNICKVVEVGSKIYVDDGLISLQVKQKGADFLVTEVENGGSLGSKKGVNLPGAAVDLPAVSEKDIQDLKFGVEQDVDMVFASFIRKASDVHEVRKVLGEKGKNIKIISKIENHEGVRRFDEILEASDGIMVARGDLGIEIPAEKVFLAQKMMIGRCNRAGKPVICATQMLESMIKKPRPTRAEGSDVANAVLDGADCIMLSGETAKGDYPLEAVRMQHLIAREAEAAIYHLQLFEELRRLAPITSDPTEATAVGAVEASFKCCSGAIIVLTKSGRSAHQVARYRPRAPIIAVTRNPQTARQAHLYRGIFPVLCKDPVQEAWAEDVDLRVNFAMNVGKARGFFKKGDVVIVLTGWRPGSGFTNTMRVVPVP
Chain of Alpha-galactosidase A (Homo sapiens) (P06280 whole entry, looked up): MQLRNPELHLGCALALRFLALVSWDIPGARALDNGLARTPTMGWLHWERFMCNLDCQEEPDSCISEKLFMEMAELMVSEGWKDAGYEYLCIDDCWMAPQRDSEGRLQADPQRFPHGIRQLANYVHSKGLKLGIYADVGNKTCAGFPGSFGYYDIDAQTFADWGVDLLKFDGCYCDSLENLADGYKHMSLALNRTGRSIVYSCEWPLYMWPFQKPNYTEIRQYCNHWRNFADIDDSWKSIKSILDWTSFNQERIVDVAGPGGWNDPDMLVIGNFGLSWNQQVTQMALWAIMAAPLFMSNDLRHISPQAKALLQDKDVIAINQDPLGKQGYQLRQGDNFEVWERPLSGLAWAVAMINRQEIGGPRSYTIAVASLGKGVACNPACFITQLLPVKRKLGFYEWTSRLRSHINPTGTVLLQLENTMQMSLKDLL
Chain of Cytochrome P450 1A2 (Homo sapiens) (P05177 whole entry, looked up): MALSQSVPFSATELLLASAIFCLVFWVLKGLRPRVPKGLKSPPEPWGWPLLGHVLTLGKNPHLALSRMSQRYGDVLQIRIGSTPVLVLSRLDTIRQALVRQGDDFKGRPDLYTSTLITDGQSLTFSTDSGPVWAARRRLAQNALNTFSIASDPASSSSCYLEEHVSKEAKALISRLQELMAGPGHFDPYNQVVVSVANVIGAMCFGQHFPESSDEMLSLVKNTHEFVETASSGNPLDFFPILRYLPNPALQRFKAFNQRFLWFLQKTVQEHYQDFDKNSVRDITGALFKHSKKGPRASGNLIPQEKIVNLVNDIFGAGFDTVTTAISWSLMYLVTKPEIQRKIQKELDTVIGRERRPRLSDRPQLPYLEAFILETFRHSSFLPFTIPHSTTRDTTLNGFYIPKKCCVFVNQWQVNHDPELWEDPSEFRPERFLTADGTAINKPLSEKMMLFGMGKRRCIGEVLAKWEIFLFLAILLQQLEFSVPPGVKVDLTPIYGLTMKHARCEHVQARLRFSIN
Chain of Guanine nucleotide-binding protein G(i) subunit alpha-1 (Homo sapiens) (P63096 whole entry, looked up): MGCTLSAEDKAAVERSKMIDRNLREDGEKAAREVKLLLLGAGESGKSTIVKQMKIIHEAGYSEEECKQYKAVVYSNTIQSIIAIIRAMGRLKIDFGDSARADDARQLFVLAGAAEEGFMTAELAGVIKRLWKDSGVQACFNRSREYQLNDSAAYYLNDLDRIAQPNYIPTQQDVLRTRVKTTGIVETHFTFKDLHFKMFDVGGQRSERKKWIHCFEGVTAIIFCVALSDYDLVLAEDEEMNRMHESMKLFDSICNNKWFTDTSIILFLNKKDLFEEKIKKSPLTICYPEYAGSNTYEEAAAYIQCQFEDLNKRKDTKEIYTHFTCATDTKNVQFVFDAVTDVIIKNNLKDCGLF

FC(F)(F)c1ccccc1-c1nc(NC2CCNCC2)c2ccccc2n1
inactive: [1]

Cn1c(=O)c(CCc2ccccc2)nc2cnc(OCc3ccccc3)nc21
inactive: [1]

O=c1cnc2cnc(N3CCNCC3)nc2n1Cc1ccc(F)cc1
inactive: [1]
active: [2] 15.8 µM

C[C@]12CCC(=O)C=C1CC[C@@H]1C2[C@@H](O)C[C@@]2(C)[C@H]1CC[C@]2(O)C(=O)CO (stereo not given in full)
inactive: [1]

Cc1cccc(CNc2cc(-c3ccccc3CN(C)C)ncn2)c1
active: [2] 25.1 µM
inactive: [1]

OC[C@H]1O[C@@H](n2cnc3c(NCCc4ccccc4)ncnc32)[C@H](O)[C@H]1O
inactive: [3] | [4] | [5] | [6] | [7]

COc1ccccc1-c1cncnc1NCCN1CCOCC1
inactive: [1]

O=c1c(CCc2ccccc2)nc2cnc(N3CCNCC3)nc2n1C1CC1
inactive: [1]

CC(C)C[C@H]1C(=O)N2CCCC2[C@]2(O)O[C@](NC(=O)[C@@H]3C=C4c5cccc6[nH]c(Br)c(c56)C[C@H]4N(C)C3)(C(C)C)C(=O)N12 (stereo not given in full)
active: [8] 3.55 µM | [9] 5.01 µM | [10] 11.2 µM | [11] 7.94 µM | [12] 7.08 µM | [13] 2 µM | [14] 7.08 µM | [15] 3.55 µM | [16] 3.55 µM | [17] 2.82 µM | [18] 6.31 µM | [19] 6.31 µM | [20] 2.82 µM

CC(C)CN(C)c1nc(N)c(C(=O)N=C(N)N)nc1Cl
inactive: [3] | [4] | [5] | [6] | [7]
active: [2] 0.794 µM

CC(=O)NCCc1ccc(O)c(O)c1
inactive: [2] | [3] | [4] | [5] | [6] | [7]

CCSC(N)=Nc1ccc(C(F)(F)F)cc1
inactive: [3] | [5] | [6] | [7]
active: [2] 2.51 µM

CO[C@H]1/C=C/O[C@@]2(C)Oc3c(C)c(O)c4c(O)c(c(/C=N\N5CCN(C6CCCC6)CC5)c(O)c4c3C2=O)NC(=O)/C(C)=C\C=C\[C@H](C)[C@H](O)[C@@H](C)[C@@H](O)[C@@H](C)[C@H](OC(C)=O)[C@@H]1C
active: [1] 56.2 µM | [8] 1.26 µM | [9] 1.26 µM | [10] 2.51 µM | [11] 1 µM | [12] 1.41 µM | [13] 0.224 µM | [14] 1.41 µM | [15] 2.24 µM | [16] 0.199 µM | [17] 0.355 µM | [18] 0.708 µM | [19] 0.251 µM | [20] 0.158 µM

COc1ccc2c(c1)c(CC(=O)O)c(C)n2Cc1ccc(F)cc1
inactive: [3] | [4] | [5] | [6] | [7]

COc1ncc2nc(CCc3ccccc3)c(=O)n(C3CC3)c2n1
active: [2] 3.16 µM

N[C@H](Cc1ccc(O)c(O)c1)C(=O)O
not listed: [1] | [2] | [3] | [4] | [5] | [6] | [7]
inactive: all other assays above

CC(C)(C)[C@]1(O)CCN2CC3c4ccccc4CCc4cccc(c43)[C@@H]2C1 (stereo not given in full)
active: [8] 7.94 µM | [9] 10 µM | [10] 11.2 µM | [11] 8.91 µM | [12] 8.91 µM | [13] 11.2 µM | [14] 10 µM | [15] 8.91 µM | [16] 14.1 µM | [17] 11.2 µM | [19] 7.94 µM | [20] 11.2 µM
inactive: [18]

CCCC(=O)NCCc1c2n(c3ccc(OC)cc13)Cc1ccccc1-2
active: [2] 2.51 µM
inactive: [3] | [4] | [5] | [6] | [7]

CN1C[C@H](C(=O)N[C@]2(C)O[C@@]3(O)C4CCCN4C(=O)[C@H](Cc4ccccc4)N3C2=O)C[C@@H]2c3cccc4[nH]cc(c34)C[C@H]21 (stereo not given in full)
active: [8] 3.55 µM | [9] 7.08 µM | [10] 8.91 µM | [11] 7.08 µM | [12] 6.31 µM | [13] 1 µM | [14] 6.31 µM | [15] 3.98 µM | [16] 1.12 µM | [17] 1.41 µM | [18] 1.78 µM | [19] 2.24 µM | [20] 1.41 µM

COCCn1c(=O)c(CCc2ccccc2)nc2cnc(OC)nc21
active: [2] 10 µM

COc1ccc(CCNC[C@@H](O)c2ccc(O)cc2)cc1OC
not listed: [2] | [3] | [4] | [5] | [6] | [7]
inactive: all other assays above

NCCCCNS(=O)(=O)c1cccc2c(Cl)cccc12
inactive: [3] | [4] | [5] | [6] | [7]
active: [2] 15.8 µM
